Laboratory results taken from PubChem BioAssay AID624441 (Broad Institute, 2012).

Assay: cellular ROS inducers, fluorescent dye readout – U2OS cells, fluorescence, dry powder, dose response (AID 624441)
Details: U2OS ROS induction, H2DCF-DA fluorescence, active compounds read high; at 19.5 µM unless noted;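 active = activation curve reaches 40% at a concentration no higher than the top valid dose tested; inactive = signal falling instead of rising, plus the rest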

Max activation, inactive:
Cc1ccccc1CSc1n[nH]c(N)n1 26% [at 0.0195 µM]
Nc1nc(SCc2ccc(Cl)cc2Cl)ns1 43.7%
O=C(Nc1ccccc1)Nc1nc(SCc2ccccc2)ns1 -12% [at 10 µM]
Cc1ccccc1CSc1nsc(N)n1 36.4% [at 5 µM]
Nc1nc(S(=O)(=O)Cc2ccccc2)ns1 20.7% [at 0.0195 µM]
Cc1cccc(CSc2nsc(N)n2)c1 19.3% [at 1.2 µM]
Nc1nc(SCc2ccccc2)ns1 18.5% [at 0.3 µM]
Nc1nc(SCc2ccc(F)cc2)ns1 27%
Cc1ccccc1CSc1nnc(N)s1 9.38%
O=C(Nc1nc(SCc2ccccc2)ns1)C1CC=CCC1 (configuration not stated) 33.9% [at 38 µM]
O=C(Nc1nc(SCc2ccccc2)ns1)C1CCC1 11.4%
Nc1nc(SCc2ccccc2Cl)ns1 15.6% [at 0.0001 µM]
